INS promoter inh = TRM-6 insulin promoter activity inhibition; inhibition, % at 2 µM; actives 0.9% (n = 130,000); AID 1273; TRM-6 cells (human fetal islet line), insulin promoter-eGFP reporter, imaging; reporter expression induced with tamoxifen;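 active = inhibition above the mean plus 3 SD, with well images judged a real hit on visual review, cut at about 60% in these data, passing the limit was not always enough; inconclusive = inhibition over the cutoff but images rejected on review; inactive = inhibition not above the cutoff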
WT yeast gro inh = growth inhibition of WT yeast, mitochondrial fusion screen; AID 1362; inhibition, % at 10 µM; mitochondrial fusion phenotypic screen, WT strain; actives 2.1% (n = 190,000); in the data active = inhibition above about 58%; tested in S. cerevisiae
Autophagy mod = autophagy modulation, high-content screen | actives 0.98% (n = 190,000) | calls only at 10 µM (by protocol) | MEF GFP-LC3 puncta imaging; test concentration mostly 10 µM;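 active = percentage of spot-positive cells more than 3 SD above its plate mean, without a fluorescence outlier flag or 80% toxicity; inconclusive = no clear call, values can overlap the other calls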
Lmaj promast = reduces viability of Leishmania major promastigotes | resazurin fluorescence viability | actives 9% (n = 200,000) | inhibition, % at 10 µM; in the data active = inhibition above about 50%;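 also: promastigotes grown with compound for 44 hours at 28 °C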
Insulin prom up = MIN6 insulin promoter up-regulation. MIN6 insulin promoter-GFP reporter, high-content imaging; stronger effect = higher value. z-score at 5 µM. actives 0.3% (n = 190,000). AID 1625;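 active = z-score above 3 at 5 µM with at least 500 cells counted in the well; inconclusive = wells under 500 cells, flagged as cytotoxic or low count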
Numbers stand for hits; n = inactive; u = inconclusive; x = not tested or not shown; + = active, no number. In the library only some 11% were active in any assay of this set; here they are far more common.

SMILES | INS promoter inh | WT yeast gro inh | Autophagy mod | Lmaj promast | Insulin prom up
COc1ccc(NC(=O)CSc2nnc(C3CC3)n2N)cc1 | x | n | n | n | n
CCn1c2ccccc2c2cc(/C=N/NC(=O)c3ccccc3C)ccc21 | x | n | n | n | n
Cc1cc(C(=O)COc2cccnc2[N+](=O)[O-])c(C)n1-c1ccccc1 | n | n | n | 50.6 | n
Cc1ccc(NCc2ccccc2OCc2ccccc2F)cc1 | n | n | n | n | n
COC(=O)C1C(=O)NCC1c1ccccc1 (configuration not stated) | n | 94 | n | n | n
CC(C)=NNC(=O)C1=NNC(=O)C1 | x | x | x | x | n
O=C(/C=C/c1cccc([N+](=O)[O-])c1)c1ccc2c(c1)OCCO2 | n | n | n | 98 | x
Cc1ccc(CNc2ccc(N3C(=O)CC(C)C3=O)cc2[N+](=O)[O-])cc1 (configuration not stated) | n | n | n | n | n
CC1=C(C(=O)OC2CCCCC2)C(c2cccnc2)n2nnnc2N1 (configuration not stated) | n | n | n | n | n
Nc1nc(Nc2ccccc2F)nc(N2CCOCC2)c1[N+](=O)[O-] | x | x | x | x | n
Cc1ccccc1NC(=S)N(Cc1cccs1)C1CCCCC1 | x | 67 | n | n | x
CCCCC1(Cc2ccc(OC)c([N+](=O)[O-])c2)C(=O)N(c2ccccc2)N(c2ccccc2)C1=O | n | n | n | n | n
O=C(Nc1ccc(CN2CCOCC2)cc1)c1ccccc1F | n | n | n | n | x
COC(=O)[C@H](Cc1ccccc1)NC(=O)O[C@H]1C(=O)c2ccc(OC)cc2O[C@@H]1c1ccc2c(c1)OCO2 | n | 62 | n | n | n
Cc1cc(NC2CCCCC2)nc(NCc2ccccc2)n1 | n | n | n | 97 | n
Cc1nc2c(oc3ccccc32)c(=O)o1 | n | n | n | n | 4.23
Cc1ccc(NC(=O)CCSCCC(=O)Nc2ccc(C)c(C)c2)cc1C | n | n | n | n | n
CCCCCCNCc1cccc(Br)c1 | x | n | n | 54 | n
O=C1CSC(c2ccccc2F)N1CCN1CCCCC1 (configuration not stated) | x | n | n | 78 | n
O=C(COc1cccc2cccnc12)N/N=C/c1ccccc1O | x | x | x | x | n
Brc1ccccc1CN1CCC(N2CCCCC2)CC1 | n | n | n | 100 | n
COc1ccc(S(=O)(=O)Nc2ccccc2OC)cc1NC(=O)CC1CC2CCC1C2 (configuration not stated) | n | n | n | 100 | n
COc1ccc(/C=N/NC(=O)c2ccoc2C)cc1COc1c(C)cccc1C | n | 88 | n | 100 | n
COc1ccc(Sc2ncnc3onc(C)c23)cc1 | x | n | n | n | n
O=c1cc(-c2ccccc2)[nH]c2ccc(F)cc12 | n | n | n | n | n
SMILES | INS promoter inh | WT yeast gro inh | Autophagy mod | Lmaj promast | Insulin prom up
O=c1c(Cl)c(Cl)cnn1Cc1ccc(F)cc1 | x | n | n | 73 | n
Cc1ccc(NC(=O)CSc2nn(-c3ccccc3)c(=S)s2)cc1S(=O)(=O)N(C)C | n | n | n | 77.4 | n
CN1CCN(C2=Cc3ccccc3Sc3cc(F)c(Cl)cc32)CC1 | n | 98.5 | n | 92.5 | x
Oc1ccc(CN2CCN(Cc3ccccc3)CC2)c2cccnc12 | x | n | n | 100 | x
O=C(CCSc1ccc(Cl)c(Cl)c1)NC12CC3CC(CC(C3)C1)C2 | n | n | n | n | n
COc1ccc(CSC2=CS(=O)(=O)c3ccccc3N2)cc1 | n | n | n | n | n
O=C(CNC(=S)N(Cc1ccccc1)Cc1ccccc1F)NCCc1ccccc1 | n | 64 | n | n | n
COc1ccc(NC(=O)c2cc(-c3cc(C)cc(C)c3O)n[nH]2)cc1Cl | x | 66 | n | 100 | n
O=C(CCCOc1ccc(Cl)cc1Cl)Nc1ccc(O)cc1C(=O)O | x | x | x | x | n
Cc1ccc2cc(CN(CCN3CCCC3)C(=O)Nc3ccccc3)c(=O)[nH]c2c1C | n | n | n | n | n
COc1cccc(CN(Cc2cccnc2)S(=O)(=O)c2ccc(-n3cnnn3)c(C)c2)c1OC | x | n | n | 98 | n
CN1C(=S)SC(C)(C)C1(C)NO (configuration not stated) | n | 65.4 | n | n | n
CCN(CC)C(=O)COc1ccc(/C=C(\C#N)S(=O)(=O)c2ccccc2)cc1OC | n | n | n | n | n
O=c1c2ccccc2nc(/C=C/c2ccc([N+](=O)[O-])o2)n1CCCO | x | 65 | n | 101 | u
CCn1cc(C(=O)Nc2cccc(C)c2)c(=O)c2ccc(C)nc21 | x | n | n | n | n
O=C(N/N=C\c1cccc(OC(=O)c2ccco2)c1)c1ccc2c(c1)OCO2 | n | n | n | n | n
CCOc1ccc(C2C(C(=O)/C=C/c3ccco3)=C(O)C(=O)N2CCN2CCOCC2)cc1OC (configuration not stated) | n | n | n | n | x
COc1ccc(CC(=O)Nc2ccc(C(=O)Nc3ccccc3C(=O)O)cc2)cc1OC | n | n | n | n | n
COc1ccc(S(=O)(=O)N(Cc2ccccc2)Cc2nc(-c3ccccc3)no2)cc1 | n | n | n | n | n
COc1cccc(-c2cc(C(=O)Nc3c(C)nn(Cc4ccccc4C)c3C)no2)c1 | x | n | n | 52 | n
COc1ccc(OCCC(=O)OCC(=O)NC(=O)NC(C)(C)C)cc1 | n | n | n | n | n
O=[N+]([O-])c1ccc(O)c(-c2nc(-c3ccccc3)c(-c3cccs3)[nH]2)c1 | n | 72.2 | n | n | n
Cn1c(C(=O)N2CCN(c3ccccn3)CC2)cc2c(=O)n(C)c3ccccc3c21 | x | n | x | x | x
O=C(N/N=C/c1ccc(-c2ccc(S(=O)(=O)Nc3ncccn3)cc2)o1)c1cc2ccccc2cc1O | n | n | n | 73 | n
O=C(NCc1nnc(SCc2ccc(C(F)(F)F)cc2)n1-c1ccccc1)C12CC3CC(CC(C3)C1)C2 | n | 72 | n | n | n
SMILES | INS promoter inh | WT yeast gro inh | Autophagy mod | Lmaj promast | Insulin prom up
C=CCNc1nc(C(=O)OCC)nc2ccccc12 | x | n | n | n | n
COc1ccc(/C=N/N(Cc2ccccc2)c2ccccc2)cc1O | n | 82.5 | n | n | x
Cc1ccc(NC(=O)C2CCN(c3cnccn3)CC2)cc1C | n | n | n | 89 | n
CCOc1ccc(S(=O)(=O)NCCCN2CCCC2=O)cc1 | x | n | n | n | n
CC(C)Cn1c(N)c(C(=O)COC(=O)c2ccc([N+](=O)[O-])o2)c(=O)n(C)c1=O | n | n | n | 88 | n
O=S(=O)(c1ccccc1F)N1CCN(CC(O)c2ccccc2)CC1 (configuration not stated) | x | n | n | n | n
CCCNc1c(NC(C)=O)c(=O)oc2ccccc12 | n | n | n | n | n
O=C(Nc1ccccc1)Nc1ccccc1-n1ccnc1 | n | n | n | 80 | n
CCn1ccnc1CN1CCc2c([nH]c3ccccc23)C1C(C)(C)C (configuration not stated) | x | n | n | 52 | n
